Test results reported in PubChem BioAssay AID1159580 (chemical genetic matrix, 2015).
Several values for one entry are separate records, joined by “and”; a condition that tells them apart may be missing. Equal values may be shown once. Screen size: about 5,500 compounds; about 2,000 (36%) were called active. About 18% were inconclusive and are not listed. Cut-off read from the data, not from the text of the source: active = normalized growth mostly below about 0.91 (no sharp cut-off); inconclusive = no clear call, values can overlap the other calls; inactive = mostly above about 0.92. This is one part of the list.

Test: chemical genetic growth profiling, strain panel (AID 1159580);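 note: tested at 20 µM; growth read once vehicle control cultures reached saturation at 30 °C; 1 = growth at the plate median or of vehicle wells; lower values mean less growth of the strain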
Details: S. cerevisiae deletion strains, growth OD

Measured: normalized growth

C[C@](N)(Cc1ccc(O)c(O)c1)C(=O)O
inactive: locus YAL013W, strain DEP1, hits give low values 0.962 | locus YAL021C, strain ccr4, hits give low values 0.999 | locus YAL026C, strain drs2, hits give low values 0.968 | locus YAL030W, strain snc1, hits give low values 0.967 | locus YBL061C, strain skt5, hits give low values 0.971 | locus YBR009C, strain hhf1, hits give low values 0.964 | locus YBR021W, strain FUR4, hits give low values 1.03 | locus YBR023C, strain chs3, hits give low values 0.957 | locus YBR171W, strain sec66, hits give low values 0.951 | locus YBR229C, strain ROT2, hits give low values 0.951 | locus YBR231C, strain swc5, hits give low values 0.974 | locus YBR279W, strain paf1, hits give low values 0.96 | locus YCL011C, strain gbp2, hits give low values 0.912 | locus YCL016C, strain dcc1, hits give low values 0.92 | locus YCL029C, strain bik1, hits give low values 0.995 | locus YCL061C, strain MRC1, hits give low values 0.966 | locus YCL069W, strain vba3, hits give low values 0.982 | locus YCR088W, strain abp1, hits give low values 0.991 | locus YDL005C, strain med2, hits give low values 0.991 | locus YDL035C, strain GPR1, hits give low values 0.91 | locus YDL040C, strain nat1, hits give low values 0.989 | locus YDL074C, strain BRE1, hits give low values 1.01 | locus YDL101C, strain DUN1, hits give low values 0.987 | locus YDL134C, strain PPH21, hits give low values 0.974 | locus YDL185W, strain tfp1, hits give low values 0.988 | locus YDL192W, strain arf1, hits give low values 0.974 | locus YDR001C, strain nth1, hits give low values 0.971 | locus YDR069C, strain doa4, hits give low values 0.936 | locus YDR101C, strain arx1, hits give low values 1.01 | locus YDR137W, strain rgp1, hits give low values 0.945 | locus YDR150W, strain NUM1, hits give low values 0.943 | locus YDR159W, strain sac3, hits give low values 1 | locus YDR162C, strain NBP2, hits give low values 0.911 | locus YDR195W, strain ref2 0.984 | locus YDR297W, strain sur2, hits give low values 0.963 | locus YDR318W, strain mcm21, hits give low values 0.993 | locus YDR334W, strain swr1, hits give low values 0.92 | locus YDR335W, strain msn5, hits give low values 0.961 | locus YDR388W, hits give low values 1.01 | locus YDR392W, strain spt3, hits give low values 0.886 | locus YDR502C, strain sam2, hits give low values 1 | locus YEL003W, strain gim4, hits give low values 0.992 | locus YEL037C, strain rad23, hits give low values 0.977 | locus YEL061C, strain CIN8 (second series), hits give low values 0.977 | locus YEL061C, strain CIN8, hits give low values 0.978 | locus YER015W, strain faa2, hits give low values 0.965 | locus YER016W, strain bim1, hits give low values 0.987 | locus YER110C, hits give low values 0.971 | locus YER111C, strain swi4, hits give low values 0.995 | locus YER155C, strain BEM2 (second series), hits give low values 0.986 | locus YER155C, strain BEM2, hits give low values 1.02 | locus YER167W, strain BCK2, hits give low values 0.961 | locus YFR010W, strain ubp6, hits give low values 0.939 | locus YGL078C, strain dbp3, hits give low values 0.984 | locus YGL086W, strain mad1, hits give low values 0.958 | locus YGL167C, strain pmr1, hits give low values 0.954 | locus YGL173C, strain kem1, hits give low values 0.941 | locus YGL227W, strain vid30, hits give low values 0.979 | locus YGL240W, strain doc1, hits give low values 0.998 | locus YGL248W, strain PDE1, hits give low values 0.958 | locus YGL253W, strain hxk2, hits give low values 0.981 | locus YGR078C, strain PAC10, hits give low values 0.907 | locus YGR135W, strain pre9, hits give low values 0.973 | locus YGR229C, strain SMI1, hits give low values 0.917 | locus YGR252W, strain gcn5, hits give low values 0.908 | locus YHR013C, strain ard1, hits give low values 0.894 | locus YHR027C, strain rpn1, hits give low values 0.95 | locus YHR030C, strain SLT2, hits give low values 0.981 and 1.04 | locus YHR079C, strain IRE1 (second series), hits give low values 1 | locus YHR079C, strain IRE1, hits give low values 1.05 | locus YHR094C, strain hxt1, hits give low values 0.999 | locus YHR129C, strain ARP1, hits give low values 0.985 | locus YHR142W, strain chs7, hits give low values 0.913 | locus YHR200W, strain rpn10, hits give low values 0.981 | locus YIL066C, strain RNR3, hits give low values 0.882 | locus YIL073C, strain SPO22, hits give low values 0.793 | locus YIL125W, strain kgd1, hits give low values 0.99 | locus YIR030C, strain dcg1, hits give low values 0.987 | locus YJL092W, strain hpr5, hits give low values 0.966 | locus YJL095W, strain BCK1 (second series), hits give low values 0.965 | locus YJL095W, strain BCK1, hits give low values 1.02 | locus YJL115W, strain asf1, hits give low values 0.953 | locus YJL129C, strain trk1, hits give low values 0.973 | locus YJL134W, strain LCB3, hits give low values 0.976 | locus YJL154C, strain vps35, hits give low values 0.974 | locus YJL164C, strain tpk1, hits give low values 0.979 | locus YJL166W, strain qcr8, hits give low values 0.927 | locus YJL168C, strain set2, hits give low values 0.995 | locus YJL187C, strain SWE1 (second series), hits give low values 0.985 | locus YJL187C, strain SWE1, hits give low values 0.978 | locus YJR043C, strain POL32, hits give low values 0.967 | locus YJR066W, strain TOR1, hits give low values 0.99
